# In ChEMBL document CHEMBL2218924, “A broad activity screen in support of a chemogenomic map for kinase signalling research and drug discovery” (Biochem J, 2013):
# How the values were obtained:
# [1] = target: T1, Ephrin type-B receptor 1 (Homo sapiens) (UniProt P54762); conditions: at 10 µM
# T1 sequence (whole entry): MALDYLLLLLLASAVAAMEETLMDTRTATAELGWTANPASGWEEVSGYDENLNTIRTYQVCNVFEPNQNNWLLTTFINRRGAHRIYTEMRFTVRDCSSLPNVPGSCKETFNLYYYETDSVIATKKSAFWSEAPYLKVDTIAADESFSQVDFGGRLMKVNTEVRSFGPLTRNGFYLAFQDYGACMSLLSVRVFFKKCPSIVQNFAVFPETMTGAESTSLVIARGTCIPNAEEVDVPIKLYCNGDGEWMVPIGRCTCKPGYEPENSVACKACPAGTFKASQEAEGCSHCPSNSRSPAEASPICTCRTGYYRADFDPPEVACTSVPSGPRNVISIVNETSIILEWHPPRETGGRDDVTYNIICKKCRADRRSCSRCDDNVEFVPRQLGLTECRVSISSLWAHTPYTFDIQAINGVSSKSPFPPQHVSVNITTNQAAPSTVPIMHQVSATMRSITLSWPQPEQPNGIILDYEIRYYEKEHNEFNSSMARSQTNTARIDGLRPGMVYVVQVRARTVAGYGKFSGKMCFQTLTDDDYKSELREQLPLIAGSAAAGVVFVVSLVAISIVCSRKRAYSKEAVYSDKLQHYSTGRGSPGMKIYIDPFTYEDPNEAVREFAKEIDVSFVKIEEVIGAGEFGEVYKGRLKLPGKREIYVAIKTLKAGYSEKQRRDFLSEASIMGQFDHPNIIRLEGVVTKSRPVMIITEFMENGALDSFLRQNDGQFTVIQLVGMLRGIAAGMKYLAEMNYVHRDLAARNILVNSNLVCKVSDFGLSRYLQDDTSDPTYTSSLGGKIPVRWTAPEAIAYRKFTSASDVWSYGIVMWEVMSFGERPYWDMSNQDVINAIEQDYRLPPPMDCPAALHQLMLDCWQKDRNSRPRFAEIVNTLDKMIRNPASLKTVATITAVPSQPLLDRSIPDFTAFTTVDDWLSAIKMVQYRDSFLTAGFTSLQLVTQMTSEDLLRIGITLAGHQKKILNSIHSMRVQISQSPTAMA
# [2] = target: T2, Ephrin type-B receptor 2 (Homo sapiens) (UniProt P29323); conditions: at 1 µM
# T2 sequence (whole entry): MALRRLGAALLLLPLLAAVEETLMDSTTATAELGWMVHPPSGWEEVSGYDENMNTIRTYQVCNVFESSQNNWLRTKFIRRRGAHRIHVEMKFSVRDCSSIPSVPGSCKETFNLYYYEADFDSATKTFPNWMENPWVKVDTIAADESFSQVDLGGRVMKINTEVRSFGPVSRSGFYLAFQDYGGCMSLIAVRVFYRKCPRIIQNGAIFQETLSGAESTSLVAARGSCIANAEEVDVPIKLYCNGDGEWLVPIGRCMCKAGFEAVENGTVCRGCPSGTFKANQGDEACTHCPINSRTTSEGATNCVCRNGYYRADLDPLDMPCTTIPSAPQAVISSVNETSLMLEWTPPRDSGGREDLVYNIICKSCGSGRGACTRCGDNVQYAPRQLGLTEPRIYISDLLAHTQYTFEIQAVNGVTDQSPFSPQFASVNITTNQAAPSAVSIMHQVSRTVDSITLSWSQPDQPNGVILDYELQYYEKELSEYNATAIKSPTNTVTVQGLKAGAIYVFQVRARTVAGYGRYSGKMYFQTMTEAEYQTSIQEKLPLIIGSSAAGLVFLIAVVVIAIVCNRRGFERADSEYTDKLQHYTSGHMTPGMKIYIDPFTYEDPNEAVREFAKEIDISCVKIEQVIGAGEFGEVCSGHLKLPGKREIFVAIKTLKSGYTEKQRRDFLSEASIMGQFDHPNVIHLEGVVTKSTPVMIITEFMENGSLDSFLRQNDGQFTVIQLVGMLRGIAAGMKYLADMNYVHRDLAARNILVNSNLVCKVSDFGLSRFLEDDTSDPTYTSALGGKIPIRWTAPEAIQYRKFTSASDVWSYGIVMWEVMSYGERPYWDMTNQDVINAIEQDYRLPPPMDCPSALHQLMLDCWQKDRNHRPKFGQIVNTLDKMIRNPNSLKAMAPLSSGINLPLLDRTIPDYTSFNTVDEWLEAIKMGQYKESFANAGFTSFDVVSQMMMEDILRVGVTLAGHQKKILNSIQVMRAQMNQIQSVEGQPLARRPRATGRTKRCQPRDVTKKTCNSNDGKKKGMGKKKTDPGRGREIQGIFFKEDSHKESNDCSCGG
# [3] = target: T2, Ephrin type-B receptor 2 (Homo sapiens); conditions: at 10 µM
# [4] = target: T3, Ephrin type-B receptor 3 (Homo sapiens) (UniProt P54753); conditions: at 1 µM
# T3 sequence (whole entry): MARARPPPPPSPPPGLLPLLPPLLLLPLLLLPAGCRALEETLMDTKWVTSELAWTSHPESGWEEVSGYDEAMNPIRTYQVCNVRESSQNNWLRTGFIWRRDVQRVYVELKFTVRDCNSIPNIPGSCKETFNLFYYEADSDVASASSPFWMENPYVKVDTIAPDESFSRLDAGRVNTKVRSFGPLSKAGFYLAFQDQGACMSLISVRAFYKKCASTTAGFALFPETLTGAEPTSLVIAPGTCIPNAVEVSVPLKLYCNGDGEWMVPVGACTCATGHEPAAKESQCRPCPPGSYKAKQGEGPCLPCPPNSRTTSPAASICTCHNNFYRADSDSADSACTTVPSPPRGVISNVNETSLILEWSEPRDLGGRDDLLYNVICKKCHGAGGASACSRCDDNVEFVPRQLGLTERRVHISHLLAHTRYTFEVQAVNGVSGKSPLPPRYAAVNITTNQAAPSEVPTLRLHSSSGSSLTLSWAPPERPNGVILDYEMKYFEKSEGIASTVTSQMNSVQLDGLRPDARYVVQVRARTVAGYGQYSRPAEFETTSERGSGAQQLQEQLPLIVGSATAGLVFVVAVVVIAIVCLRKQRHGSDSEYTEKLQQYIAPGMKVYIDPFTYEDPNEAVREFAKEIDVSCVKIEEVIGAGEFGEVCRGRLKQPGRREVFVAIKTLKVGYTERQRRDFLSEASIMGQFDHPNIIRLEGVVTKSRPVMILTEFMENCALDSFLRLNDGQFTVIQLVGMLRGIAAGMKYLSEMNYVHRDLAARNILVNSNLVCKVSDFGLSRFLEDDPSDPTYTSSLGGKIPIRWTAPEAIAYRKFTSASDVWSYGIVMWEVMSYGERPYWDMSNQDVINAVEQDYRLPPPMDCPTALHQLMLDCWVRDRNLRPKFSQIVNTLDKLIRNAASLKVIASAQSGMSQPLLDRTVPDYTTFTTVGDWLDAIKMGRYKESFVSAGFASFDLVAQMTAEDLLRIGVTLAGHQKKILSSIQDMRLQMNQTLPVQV
# [5] = target: T3, Ephrin type-B receptor 3 (Homo sapiens); conditions: at 10 µM
# [6] = target: T4, Ephrin type-B receptor 4 (Homo sapiens) (UniProt P54760); conditions: at 1 µM
# T4 sequence (whole entry): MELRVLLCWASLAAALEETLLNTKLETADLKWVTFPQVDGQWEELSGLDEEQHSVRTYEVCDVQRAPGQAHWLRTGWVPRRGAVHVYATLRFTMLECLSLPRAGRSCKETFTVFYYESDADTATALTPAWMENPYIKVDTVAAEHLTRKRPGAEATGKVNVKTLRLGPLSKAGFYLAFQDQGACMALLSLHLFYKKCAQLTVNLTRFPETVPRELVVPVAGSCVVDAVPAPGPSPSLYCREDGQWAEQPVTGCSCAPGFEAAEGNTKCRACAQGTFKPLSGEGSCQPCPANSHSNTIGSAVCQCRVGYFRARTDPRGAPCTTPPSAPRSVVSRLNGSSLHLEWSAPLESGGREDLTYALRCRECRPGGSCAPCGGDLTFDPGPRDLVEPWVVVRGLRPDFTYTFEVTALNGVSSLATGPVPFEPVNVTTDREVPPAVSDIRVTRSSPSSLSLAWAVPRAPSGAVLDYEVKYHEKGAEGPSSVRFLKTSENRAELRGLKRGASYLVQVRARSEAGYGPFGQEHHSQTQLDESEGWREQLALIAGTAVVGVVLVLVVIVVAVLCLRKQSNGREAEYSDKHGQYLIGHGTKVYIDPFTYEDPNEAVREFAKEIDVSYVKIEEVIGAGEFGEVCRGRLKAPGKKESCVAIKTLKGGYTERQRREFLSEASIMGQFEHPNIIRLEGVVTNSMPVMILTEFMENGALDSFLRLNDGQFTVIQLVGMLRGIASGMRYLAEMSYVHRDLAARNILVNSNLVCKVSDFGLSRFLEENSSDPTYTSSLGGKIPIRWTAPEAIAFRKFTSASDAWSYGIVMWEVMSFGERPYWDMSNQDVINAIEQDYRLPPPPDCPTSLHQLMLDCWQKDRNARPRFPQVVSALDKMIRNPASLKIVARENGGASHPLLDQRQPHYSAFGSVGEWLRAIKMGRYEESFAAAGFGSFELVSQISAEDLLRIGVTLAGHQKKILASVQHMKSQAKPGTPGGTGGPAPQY
# [7] = target: T4, Ephrin type-B receptor 4 (Homo sapiens); conditions: at 10 µM
# [8] = target: Receptor tyrosine-protein kinase erbB-4 (Homo sapiens) (UniProt Q15303); conditions: at 1 µM
# [9] = target: Receptor tyrosine-protein kinase erbB-4 (Homo sapiens) (UniProt Q15303); conditions: at 10 µM
# [10] = target: Focal adhesion kinase 1 (Homo sapiens) (UniProt Q05397); conditions: at 1 µM
# Sequence of Focal adhesion kinase 1 (Homo sapiens) (Q05397 2-1052 limits assumed): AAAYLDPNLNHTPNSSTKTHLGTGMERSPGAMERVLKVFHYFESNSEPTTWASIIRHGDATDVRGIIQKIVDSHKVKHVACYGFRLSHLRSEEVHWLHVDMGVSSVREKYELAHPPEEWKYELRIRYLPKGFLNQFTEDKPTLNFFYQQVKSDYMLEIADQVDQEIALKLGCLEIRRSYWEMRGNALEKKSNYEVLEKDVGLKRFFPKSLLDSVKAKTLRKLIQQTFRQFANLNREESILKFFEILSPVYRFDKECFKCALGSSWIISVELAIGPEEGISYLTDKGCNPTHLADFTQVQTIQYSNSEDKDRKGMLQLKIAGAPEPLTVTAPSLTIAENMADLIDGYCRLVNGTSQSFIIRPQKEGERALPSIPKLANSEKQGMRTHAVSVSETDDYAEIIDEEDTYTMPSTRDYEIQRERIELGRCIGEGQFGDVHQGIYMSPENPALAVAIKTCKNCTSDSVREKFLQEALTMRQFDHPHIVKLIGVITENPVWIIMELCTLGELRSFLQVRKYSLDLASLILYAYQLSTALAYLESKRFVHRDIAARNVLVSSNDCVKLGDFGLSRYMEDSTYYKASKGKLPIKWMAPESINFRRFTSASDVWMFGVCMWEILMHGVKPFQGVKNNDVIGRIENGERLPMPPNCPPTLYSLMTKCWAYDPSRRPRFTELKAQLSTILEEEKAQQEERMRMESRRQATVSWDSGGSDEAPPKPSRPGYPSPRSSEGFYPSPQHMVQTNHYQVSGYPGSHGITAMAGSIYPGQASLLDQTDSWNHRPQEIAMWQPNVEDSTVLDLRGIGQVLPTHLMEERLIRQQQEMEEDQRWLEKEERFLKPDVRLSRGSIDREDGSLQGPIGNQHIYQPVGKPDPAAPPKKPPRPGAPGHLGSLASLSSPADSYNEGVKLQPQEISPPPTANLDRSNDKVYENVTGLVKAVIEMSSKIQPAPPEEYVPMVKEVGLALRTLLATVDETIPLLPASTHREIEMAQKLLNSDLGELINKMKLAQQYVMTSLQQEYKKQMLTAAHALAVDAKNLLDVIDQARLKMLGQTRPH
# Sequence of Receptor tyrosine-protein kinase erbB-4 (Homo sapiens) (Q15303 whole entry): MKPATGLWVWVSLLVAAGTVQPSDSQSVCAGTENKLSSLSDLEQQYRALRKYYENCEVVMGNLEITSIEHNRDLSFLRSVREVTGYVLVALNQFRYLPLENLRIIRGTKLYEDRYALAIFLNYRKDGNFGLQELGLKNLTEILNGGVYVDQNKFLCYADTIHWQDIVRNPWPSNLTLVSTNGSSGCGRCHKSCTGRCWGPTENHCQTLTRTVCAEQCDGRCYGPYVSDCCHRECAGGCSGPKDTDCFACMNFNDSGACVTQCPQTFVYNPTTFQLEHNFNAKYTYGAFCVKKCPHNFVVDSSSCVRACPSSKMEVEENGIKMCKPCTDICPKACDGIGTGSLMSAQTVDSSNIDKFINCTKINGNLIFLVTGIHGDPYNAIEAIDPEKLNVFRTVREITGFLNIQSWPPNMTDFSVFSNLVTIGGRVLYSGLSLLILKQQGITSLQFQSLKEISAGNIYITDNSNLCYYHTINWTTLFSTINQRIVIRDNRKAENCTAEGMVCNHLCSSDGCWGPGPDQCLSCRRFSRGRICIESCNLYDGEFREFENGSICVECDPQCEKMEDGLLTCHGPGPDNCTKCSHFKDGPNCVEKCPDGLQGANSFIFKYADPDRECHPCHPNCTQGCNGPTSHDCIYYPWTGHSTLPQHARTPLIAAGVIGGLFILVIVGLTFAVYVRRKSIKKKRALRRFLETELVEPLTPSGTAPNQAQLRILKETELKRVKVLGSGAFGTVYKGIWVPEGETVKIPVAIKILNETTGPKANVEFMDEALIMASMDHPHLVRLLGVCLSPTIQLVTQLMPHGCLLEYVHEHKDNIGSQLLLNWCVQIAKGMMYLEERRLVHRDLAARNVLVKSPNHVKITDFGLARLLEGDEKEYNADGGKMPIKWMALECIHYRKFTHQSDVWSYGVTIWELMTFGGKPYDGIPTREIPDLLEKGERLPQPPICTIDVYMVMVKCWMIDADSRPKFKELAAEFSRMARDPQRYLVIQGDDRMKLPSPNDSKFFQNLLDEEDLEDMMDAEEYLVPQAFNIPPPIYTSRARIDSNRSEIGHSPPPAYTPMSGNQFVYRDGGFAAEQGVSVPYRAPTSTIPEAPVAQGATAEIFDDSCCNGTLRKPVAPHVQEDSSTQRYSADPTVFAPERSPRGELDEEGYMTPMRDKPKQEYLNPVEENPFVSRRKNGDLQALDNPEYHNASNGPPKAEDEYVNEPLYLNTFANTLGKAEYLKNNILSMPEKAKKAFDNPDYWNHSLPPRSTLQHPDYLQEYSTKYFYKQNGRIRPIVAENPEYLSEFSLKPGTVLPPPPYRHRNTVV
smiles,measurement,setting,value
COc1cccc(-c2cc(=O)c3ccccc3o2)c1N,residual activity,[1],100%
same,residual activity,[2],118%
same,residual activity,[3],132%
same,residual activity,[4],107% (inactive)
same,residual activity,[5],112%
same,residual activity,[6],94%
same,residual activity,[7],109%
same,residual activity,[8],90%
same,residual activity,[9],93%
same,residual activity,[10],115%
